Source: PubChem BioAssay
This is a sample that favours compounds with a hit; in the whole collection about 4.6% have one here.
D1 PAM: enhances dopamine response at the human D1 receptor; P21728; HEK293 TREx D1 cells, calcium flux, dopamine EC20 potentiation; potentiation, % at 10 µM; actives 0.036% (n = 360,000); AID 504651; in the data active = potentiation above about 30%; note: 0% is about no effect
Target sequence (P21728 whole entry, looked up): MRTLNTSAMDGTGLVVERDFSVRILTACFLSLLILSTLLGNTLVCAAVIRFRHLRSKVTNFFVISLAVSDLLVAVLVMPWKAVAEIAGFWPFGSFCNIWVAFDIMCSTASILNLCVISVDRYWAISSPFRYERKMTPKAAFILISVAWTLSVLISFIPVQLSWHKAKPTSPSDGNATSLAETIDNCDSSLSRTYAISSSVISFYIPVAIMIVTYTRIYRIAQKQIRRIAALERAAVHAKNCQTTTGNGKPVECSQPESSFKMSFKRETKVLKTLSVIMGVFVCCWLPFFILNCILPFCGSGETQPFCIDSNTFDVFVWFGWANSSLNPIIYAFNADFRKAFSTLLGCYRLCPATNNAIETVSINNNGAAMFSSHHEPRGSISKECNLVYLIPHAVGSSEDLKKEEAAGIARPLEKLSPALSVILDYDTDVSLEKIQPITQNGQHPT
TRHR enhancer: allosterically enhances the human TRH receptor; P34981; TRHR cells, fluo-8 calcium fluorescence, EC20 TRH enhancement; actives 0.66% (n = 360,000); AID 493056; enhancement, % at 2 µM; in the data active = enhancement above about 30%; note: 0% is about no effect
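TRHR-expressing cells loaded with fluo-8 calcium dye were read kinetically (ex 480/em 530) during compound addition, then stimulated with an EC20 of TRH (10 nM final). Enhancement of the Gq-mediated intracellular calcium response was scored.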
Epigenetic reg: regulators of epigenetic silencing causing reporter derepression in mouse cells. murine LDR cells, GFP reporter derepression, 30 h. Potency, µM (titrated, usually from 53.9 µM), for inactives: at the top dose GFP activation, hits mostly activators. actives 0.2% (n = 280,000); active = well fitted activation curve with a large enough effect; inconclusive = small, poorly fitted or top-dose-only effect; note: potency is the fitted concentration of half-maximal effect; % of control where 0% means no effect; nearly all actives have a fitted effect of over 60% in size
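Reporter derepression read as number of fluorescent GFP-positive objects, 20-120 um in size, counted by laser-scanning cytometer. Mouse LDR line with an epigenetically silenced CMV-GFP locus; compound incubation 30 h, 37 C.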
TRHR agonist: agonists of human TRH receptor | P34981 | TRHR cells, calcium flux fluo-8, FDSS agonist mode | activation, % at 2 µM | actives 0.18% (n = 360,000); note: 0% is about no effect
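Agonist-mode FDSS calcium read (Ex 480/Em 530, 1 s cycles) in 1536-well TRHR cells with fluo-8 dye, after 10-cycle baseline and 23 nL compound addition; TRH at EC20 (10 nM final) added afterwards for the enhancer phase.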
D1 antagonist: antagonists of human D1 dopamine receptor | actives 3.2% (n = 360,000) | P21728 | HEK293 TREx D1 cells, calcium flux, dopamine EC80; hits give low values | activity change, negative = inhibition, % at 10 µM; in the data active = activity change below about -30%; note: % is set by controls: 0 for no effect and ±100 for the full control effect
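HEK293 T-REx cells expressing inducible, force-coupled D1 receptor; no-wash Ca dye, 30–90 min RT. Cmpd → 180 s read at 1 Hz → EC80 DA → 180 s read.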
D1 agonist: activates the human D1 dopamine receptor; HEK293 T-REx D1 cells, calcium flux, agonist mode; activation, % at 2 µM; actives 1% (n = 360,000); note: 0% is about no effect
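Agonism was scored from calcium flux recorded over 180 s (1 read/s) after pintool compound addition, following a 10-cycle baseline. Cells were inducible force-coupled HEK293 TREx D1, plated overnight at 30 C and loaded with no-wash calcium dye.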
Starred values were filed as active, the others as inactive; ? = inconclusive; . = no result given; [ ] = dose if it differs, or a comment. Cut-off read from the data, not from the text of the source, unless noted: active = activation above about 30%; inactive = the rest.

SMILES | D1 PAM | TRHR enhancer | Epigenetic reg | TRHR agonist | D1 antagonist | D1 agonist
CN(Cc1ccccc1)c1nnc(NC(=O)Nc2cccc(Br)c2)s1 | -1.4 | -2.1 | -1.4% | -0.4 | -10.4 | 1.2
COc1cccc(C(=O)C2CCCN(C(=O)CCc3scnc3C)C2)c1 (centres undefined) | -3.0 | -9.5 | 2.5% | 1.4 | -12.9 | 4.3
CN(C(=O)c1cc2sccc2n1C)C1CCCCC1 | 2.2 | -0.9 | -0.9% | -0.1 | -35.3* | 2.9
CCN1C(=O)/C(=C/C=C2/SCCN2C)SC1=S | 11.9 | -4.0 | -1.2% | 16.5 | 23.4 | 41.0*
Cc1nn2c(=O)cc(COc3ccc(/C=C(\C#N)C(=O)Nc4ccc(F)cc4)cc3)nc2s1 | -0.9 | -8.0 | 1.3% | 0.7 | -11.7 | 0.0
Brc1ccccc1OCCNCc1ccccc1 | -16.4 | 4.8 | 0.2% | 0.0 | -75.2* | 12.7
CC(C)CN1CCc2nc(-c3ccccc3)c3c(c2CC1)COC(C)C3 (centres undefined) | . | . | 1.1%[10.1 µM] | . | . | .
CCOC(=O)N1CCN(Cc2nc3c(c(=O)n(C)c(=O)n3C)n2Cc2cc(C)ccc2C)CC1 | -6.7 | 9.6 | -1.2% | -0.8 | -31.8* | 2.0
Cc1ccc2nc(SCc3nc(-c4ccc(Cl)cc4)no3)[nH]c2c1 | -5.1 | -4.2 | -1.1% | 0.7 | -5.6 | -0.6
Cc1cc(/C=N/n2cnnc2)c(C)n1-c1ccc(Cl)cc1Cl | -5.3 | -5.9 | -0.8% | 1.0 | -34.9* | 15.1
O=C(COC(=O)CCOc1ccccc1)Nc1ncc(Cl)cc1Cl | 2.6 | 0.7 | 0.2% | -0.1 | -60.0* | 0.3
COc1cccc(-c2ccc(NC(=O)C3CCCN(Cc4cnn(C)c4)C3)cc2)c1 (centres undefined) | -6.5 | 27.9 | . | 6.2 | 1.2 | 32.5*
CC(C)(C)OC(=O)N1CCC(c2c(C(=O)NCc3ccc(F)cc3)cnn2-c2ccc(F)cc2)CC1 | 4.1 | 10.4 | 1.1% | 0.5 | 3.1 | 0.9
COc1ccc(NC(=O)c2cnn(-c3ccc(F)cc3F)c2C2CCN(C(=O)OC(C)(C)C)CC2)cc1Cl | -7.0 | 2.2 | -1.3% | 0.2 | -7.8 | 2.2
NS(=O)(=O)c1ccc(CCNC(=O)c2cccc([N+](=O)[O-])c2)cc1 | -1.6 | -3.0 | -3.1% | 1.6 | 4.7 | 0.7
Cc1ccc(NC(=S)NC2CCSc3ccccc32)cc1 (centres undefined) | -6.2 | 12.8 | . | -0.8 | -38.4* | 22.8
CC1CCCCN1C(=O)CSc1nc(-c2ccccc2)cn1N (centres undefined) | 3.1 | -3.3 | -1.4% | -1.2 | 13.4 | 3.1
O=C(c1cccs1)N1CCN(Cc2nc3ccccc3c(=O)[nH]2)CC1 | -1.4 | 0.3 | 3.7% | 0.0 | -9.4 | 2.7
COc1ccc(C2CC(=O)Nc3c2c(=O)[nH]c2nc4ccccc4n32)cc1 (centres undefined) | -3.3 | 20.7 | -1.1% | -0.1 | -13.1 | -0.8
Cc1ccccc1NC(=O)Nc1nnc(Cc2ccc([N+](=O)[O-])cc2)s1 | -3.2 | 39.8* | 3.0% | 0.6 | 20.7 | 5.0
COc1ccc(Cl)cc1S(=O)(=O)NCc1ccc2c(c1)CCN2C(=O)c1cccc(C)c1 | -3.5 | 4.4 | -0.5% | -0.3 | -1.5 | 2.3
Cn1cc(-c2cc3n(n2)CCC(=O)N3CCCC(=O)NCc2ccc(F)cc2)c2ccccc21 | -3.1 | -1.7 | 2.5% | -1.1 | -32.7* | -0.2
Cc1ccc2c(c1)cc1c(=O)n(Cc3ccccc3Cl)nc(C)n12 | 1.1 | -4.5 | 0.9% | -0.1 | 0.2 | -0.4
Cc1oc(-c2ccc(C(=O)Nc3cccc(C(F)(F)F)c3)cc2)nc1CSc1ccccc1 | -3.0 | -0.4 | -3.8% | 2.8 | -10.9 | 12.8
COCCCNC(=O)CNC(=S)N(Cc1ccccc1F)C1CCCCC1 | -1.0 | -2.0 | 5.9% | -1.3 | 9.4 | 2.2
SMILES | D1 PAM | TRHR enhancer | Epigenetic reg | TRHR agonist | D1 antagonist | D1 agonist
CC(=O)Nc1nonc1-c1nnc(SCc2ccccc2C)n1C | 2.0 | -0.8 | -3.2% | -1.4 | 3.5 | -2.8
CCCc1nn2c(=O)cc(COC(=O)c3ccccc3NC(=O)COc3ccccc3F)nc2s1 | 0.7 | 10.7 | 1.8% | -1.6 | -8.0 | 0.3
O=c1c2cc(NC(=S)N3CCC(N4CCCCC4)CC3)ccc2nc2n1CCCCC2 | -5.0 | -7.6 | -1.1% | 0.8 | -38.2* | 2.9
COc1ccc(CCNC(=O)c2cc(-c3ccc(C)cc3)nc3n[nH]c(-c4ccccc4)c23)cc1OC | 1.1 | 47.8* | 1.3% | 0.3 | 8.9 | 2.8
COCc1nc2ccccc2n1CCCOc1ccccc1 | -1.1 | -7.4 | -1.1% | 0.2 | 5.7 | 0.3
CNCC[C@H](Oc1cccc2ccccc12)c1cccs1 | -1.2 | 8.6 | -0.5% | 4.7 | -26.5 | 60.9*
Cc1ccc(NC(=O)Nc2cc(S(C)(=O)=O)ccc2Cl)cc1 | -3.2 | -3.0 | -1.4% | -0.6 | -38.2* | 2.6
O=C(COc1ccc(C(=S)N2CCOCC2)cc1Cl)Nc1ccccc1Cl | -3.0 | 33.7* | 3.6% | 0.5 | 14.3 | 8.1
CN1C(=O)/C(=C\c2cccc(OCc3ccccc3)c2)SC1=S | -2.8 | 4.3 | . | 0.5 | -33.9* | 1.3
O=[N+]([O-])c1ccc(Nc2nc(NCCO)nc(N3CCCC3)n2)cc1 | 3.4 | 0.1 | 3.9% | 0.3 | -18.3 | 0.5
CN1CCC(N(C)S(=O)(=O)c2ccc(NC(=O)COc3ccc([N+](=O)[O-])cc3)cc2)CC1 | -8.4 | -3.3 | . | 1.9 | -3.6 | 34.4*
CCn1c(C)[n+](CCOCC[n+]2c(C)n(CC)c3cc(Cl)c(Cl)cc32)c2cc(Cl)c(Cl)cc21 | -4.5 | -5.9 | 2.1% | 0.3 | -47.9* | 0.2
CCc1nn(CC(=O)NCCCN(C)Cc2ccccc2)c(=O)c2cc3sc(C)cc3n12 | 2.8 | 2.3 | . | -0.7 | -37.2* | 2.6
CCc1ccc(NCc2cc3cc(OC)c(OC)cc3n(CC(=O)Nc3ccc(F)cc3)c2=O)cc1 | -3.4 | -5.4 | -1.5% | 3.8 | 5.7 | 7.1
Cc1ccc(C)c(OCCn2cc(C(=O)O)c3ccccc32)c1 | -10.6 | -4.3 | -0.1% | 0.0 | -39.9* | 4.1
COc1cccc(CNC(=O)CCc2c(C)c3cc4c(C)coc4cc3oc2=O)c1 | -0.6 | -1.6 | 0.0% | -0.4 | -23.3 | 9.6
C=CCn1c(N)c(C(=O)OC(C)(C)C)c2nc3ccccc3nc21 | 0.1 | 2.5 | 0.1% | 1.1 | 16.7 | 2.5
COC[C@H]1O[C@@H](c2c(OC)cc(OC)cc2OC)[C@H](OC)[C@@H](OC)[C@@H]1OC | . | . | 1.1% | . | . | .
O=C(Nc1cccc(Cl)c1)N(CCN1CCOCC1)Cc1cccc(Cl)c1 | -13.4 | -1.0 | 0.0% | -0.2 | -37.9* | 48.1*
CCc1ccc(NC(=O)C(=O)NCC(c2cccnc2)N2CCN(c3ccc(F)cc3)CC2)cc1 (centres undefined) | -2.0 | 10.4 | -2.2% | -0.4 | -11.0 | 15.4
COc1cccc2sc(Nc3nnc(-c4ccccc4Cl)o3)nc12 | 3.1 | -0.9 | -1.0% | 11.3 | -7.9 | 43.0*
